# Hits are enriched below; roughly 9.3% of the tested compounds scored in any of these assays.
# NPC1 promoter act – qHTS Assay for NPC1 Promoter Activators | AID 485313, 2010 | 320,000 tested, 2.4% active | Potency, µM (highest dose often 9.22 µM), for the others: at the highest dose activation, usual class: activators | Huh7 NPC1 promoter luciferase reporter, 24 h; also: % of control where 0% means no effect; nearly all actives have a fitted effect of over 60% in size
#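 Stable NPC1-promoter luciferase Huh7 line; cpd (DMSO) 24 h, 37 °C, 5% CO2; Amplite luciferase reagent 10 min RT; luminescence readout. qHTS format.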
# ELG1 genotox – qHTS screen for small molecules that induce genotoxicity in human embryonic kidney (HEK293T) cells expressing luciferase-tagged ELG1. 330,000 tested, 1.3% active. Potency, µM (highest dose often 46 µM), for inactives: top-dose activity change, positive = activation, usual class: activators. HEK293T ELG1-luciferase reporter, luminescence, 16 h; also: % of control where 0% means no effect; nearly all actives have a fitted effect of over 60% in size
#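 16 hr compound incubation (37 °C, 5% CO2) of HEK293T cells carrying luciferase-tagged ELG1; luciferase then measured by ONE-Glo luminescence after 30 min at RT.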
# FLuc counter – qHTS profiling assay for firefly luciferase inhibitor/activator using purifed enzyme and Km concentrations of substrates (counterscreen for miR-21 project); 360,000 tested, 6.9% active; purified FLuc, Km substrates, luminescence inhibition; Luciferin 4-monooxygenase (Photinus pyralis), P08659; Potency, µM (doses to about 57.5 µM), for inactives: at the top dose activity change, negative = inhibition, most hits filed as inhibitors; AID 588342, 2011;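 also: plate controls were vehicle for no effect and reference inhibitor for full effect; nearly all actives have a fitted effect of over 55% in size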
# Target sequence (P08659 whole entry, looked up): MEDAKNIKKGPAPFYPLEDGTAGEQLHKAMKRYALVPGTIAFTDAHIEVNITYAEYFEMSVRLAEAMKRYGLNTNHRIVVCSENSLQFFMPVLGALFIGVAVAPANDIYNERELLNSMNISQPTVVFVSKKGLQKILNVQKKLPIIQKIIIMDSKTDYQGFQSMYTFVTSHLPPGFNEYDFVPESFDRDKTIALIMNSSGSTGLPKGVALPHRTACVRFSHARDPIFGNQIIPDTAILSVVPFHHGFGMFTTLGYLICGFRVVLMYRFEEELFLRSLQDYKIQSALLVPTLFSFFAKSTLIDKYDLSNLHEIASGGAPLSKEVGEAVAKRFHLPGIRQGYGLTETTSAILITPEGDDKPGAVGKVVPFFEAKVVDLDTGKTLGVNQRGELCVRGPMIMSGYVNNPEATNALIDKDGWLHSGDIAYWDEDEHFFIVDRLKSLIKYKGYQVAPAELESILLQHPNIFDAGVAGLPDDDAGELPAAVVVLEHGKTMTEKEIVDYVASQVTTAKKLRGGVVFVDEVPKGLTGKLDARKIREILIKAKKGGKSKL
#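 Biochemical qHTS of compounds, final roughly 60 µM downward over six points, against 10 nM purified firefly luciferase using Km concentrations of substrates (10 uM D-luciferin, 10 uM ATP) in Tris acetate pH 7.5 buffer; luminescence output.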
# Rab9 prom act – qHTS Assay for Rab9 Promoter Activators; Huh7 Rab9 promoter-luciferase reporter, luminescence, 24 h; 320,000 tested, 2.8% active; Potency, µM (highest dose often 9.22 µM), inactives show at the top dose activation, negative = inhibition, most hits filed as activators; also: % of control where 0% means no effect; nearly all actives have a fitted effect of over 60% in size
#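 Cells were plated at 1500 per well in reduced-serum medium with 10% FBS and left 2 h. Compound in DMSO was then added for 24 h at 37 °C. Reporter signal was read by luminescence after 10 min with luciferase detection reagent.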
# SMN2 splice enh – qHTS Assay for Enhancers of SMN2 Splice Variant Expression | Potency, µM (series often up to 46.1 µM), for inactives: top-dose activity change, positive = activation, actives largely listed as activators | 210,000 tested, 2.8% active | HEK293 SMN2-luciferase splicing reporter, luminescence, 30-36 h; also: % of control where 0% means no effect; nearly all actives have a fitted effect of over 55% in size
#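 HEK293 cells carry an SMN2 minigene-luciferase reporter in which exon 7 inclusion puts luciferase in frame. Cells were seeded at 2000 cells/well, attached for 10-12 hours, then exposed to compounds for 30-36 hours at 37C before ONE-Glo luminescence.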
# ELG1 repair inh – qHTS screen for small molecules that inhibit ELG1-dependent DNA repair in human embryonic kidney (HEK293T) cells expressing luciferase-tagged ELG1. 330,000 tested, 2.3% active. AID 504467, 2011. Potency, µM (doses to about 46.1 µM), for the others: at the highest dose activity change, negative = inhibition, hits mostly inhibitors. HEK293T ELG1-luciferase reporter, luminescence, 16 h; DNA damage induced by 5-fluorouridine; also: % is scaled to controls: 0 for no effect and ±100 for the full control effect; nearly all actives have a fitted effect of over 55% in size
#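 In this reporter screen, reduction of luminescence relative to DMSO vehicle indicated activity. Compounds and 5-fluorouridine were added together to 2,000 cells per well, incubated for 16 hr at 37 °C, then developed with ONE-Glo.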
# The depositor's hits bear a star; ? = inconclusive; . = no result given; [ ] = another dose, or the depositor's remark. Calls follow the shape of the dose curve; as a rule, active = well fitted curve in the direction sought with a large enough effect; inconclusive = small, poorly fitted or top-dose-only effect, or another doubt; inactive = no such curve, though single readings can be large; an effect the other way counts as inactive or inconclusive. Potency is read from the fitted curve at half-maximal effect.
SMILES,NPC1 promoter act,ELG1 genotox,FLuc counter,Rab9 prom act,SMN2 splice enh,ELG1 repair inh
O=C(Nc1nc2c(F)cc(F)cc2s1)c1ccc2c(c1)OCCO2,0.79µM*,.,0.6µM*,0.32µM*,.,.
COc1ccc(OCCNC(=O)c2ccccc2OCC(=O)Nc2ccc(NC(C)=O)cc2)cc1,19%,-8%,?,13%,-79%,16µM*
COc1ccc(N2CCN(C(=O)c3ccc(NC(=O)c4nsc5ccccc45)cc3)CC2)cc1,.,.,6.7µM*,.,.,.
COc1cc(NC(=O)c2ccc(C)cc2)c(OC)cc1NC(=O)CN1CCCCC1,23%,-5%,19µM*,21%,-1%,?
COc1ccc2nc(SCC(=O)C(C)(C)C)[nH]c2c1,2µM*,15µM*,?,2.2µM*,.,?
Cc1nc2sc(C(=O)Nc3ccccc3)c(N)c2c(C)c1[N+](=O)[O-],3.2µM*,7.3µM*,?,4.5µM*,?,?
Cc1cc(NCCN2CCOCC2)n2nc(C)c(-c3ccccc3)c2n1,1%,3%,-8%,0%,10%,3%
CCOC(=O)/C(C#N)=C/c1ccc(-c2ccc(C)cc2)o1,.,.,3.8µM*,.,10%,.
CC(=O)c1cccc(Nc2nc(-c3cccnc3)cs2)c1,3.5µM*,7%,11µM*,?,.,?
COc1ccc(C)cc1-n1nnnc1SCc1nc2ccccc2s1,?,10%,11µM*,?,-21%,?
O=C(Cn1ccc2cc(S(=O)(=O)N3CCCCC3)ccc21)NCc1cccc(Cl)c1,.,.,-9%,.,.,.
CC(=O)Nc1cc(C(=O)OCC(=O)c2ccc(Cl)cc2Cl)ccc1C,-3%,-1%,2.4µM*,2%,-7%,6%
C/C(=N\Nc1nc(C)cc(-c2ccccc2)n1)c1ccccc1,20%,-4%,2.7µM*,-6%,.,?
C=CC[C@H](CC(=O)NCCO)C(=O)N[C@H](COC(=O)[C@H](CC=C)CC(=O)OC(C)(C)C)Cc1c[nH]c2ccccc12,.,-6%,.,.,.,23µM*
COC(=O)C1C(=O)C2=C(CC1C)NC(C)=C(C(=O)OCc1ccc(OC)cc1)C2c1ccc(C)o1 (centres undefined),0%,-2%,1%,-3%,?,?
O=C(c1ccc(-c2ccc([N+](=O)[O-])cc2)o1)N1CCCCC1,4µM*,?,6.7µM*,1µM*,?,?
COc1ccc(-c2csc(NC(C)=O)n2)cc1OC,5%,15%,-11%[2.3 µM],1%,12%,?
O=C(/C=C/c1c(F)cccc1Cl)Nc1ncccn1,2.8µM*,?,15µM*,2.5µM*,14µM*,?
Cc1cc(C)nc(NS(=O)(=O)c2cccs2)c1,-4%,3%,1%,-2%,14%,-5%
CN(CC(=O)Nc1cccc(F)c1)C(=O)c1ccc(-c2cccc(C(F)(F)F)c2)o1,-5%,3%,0%,6%,.,0.29µM*
CN(C)S(=O)(=O)c1ccc(C(=O)Nc2ccnn2C2CCCCC2)cc1,-2%,-7%,0%,-2%,-38%,26µM*
Cc1ccc(C)c(CNC(=O)c2ccc3c(c2)nc2n3CCOC2)c1,.,.,5%,.,.,.
O=C(NC(Cc1c[nH]c2ccccc12)C(=O)O)c1ccccc1 (centres undefined),-3%,5%,3%,1%,?,8%
O=C(CN(Cc1ccco1)Cc1ccco1)Nc1cc(S(=O)(=O)N2CCCCC2)ccc1Cl,-6%,-8%,.,-12%,.,26µM*
CC1CCC2(CC1)NC(=O)N(CC(=O)NCc1cccs1)C2=O (centres undefined),0%,-3%,4%,19%,-7%,1%
SMILES,NPC1 promoter act,ELG1 genotox,FLuc counter,Rab9 prom act,SMN2 splice enh,ELG1 repair inh
Cc1ccc(Nc2nc(N)nc(CSc3nc(C)cc(C)n3)n2)cc1,.,.,-14%,.,-4%,.
Cn1c(=O)c2c(nc(N/N=C/c3ccc(OC(=O)c4ccco4)cc3)n2Cc2ccc(F)cc2)n(C)c1=O,-5%,8%,3%,-18%,-14%,16µM*
COc1cccc(C(=O)NC(=S)Nc2ccc(Cl)c(C(=O)O)c2)c1,.,.,?,.,-3%,.
Cc1cc(C)c(S(=O)(=O)N2CCN(C(=O)c3cc(=O)[nH]c4ccccc34)CC2)c(C)c1,0%,-4%,-2%,-4%,.,?
CCOC(=O)C1=C(C)NC(C)=C(C(=O)OCC)C1/C=C/c1ccccc1,0%,?,5%,-5%,12%,?
Cc1ccc(NC(=O)[C@@H]2CCCN2C(=O)[C@@H]2Cc3ccccc3CN2)c(C)c1,3%,2%,-11%,3%,.,?
COc1cccc(NC(=O)[C@H](CC(C)C)NC(=O)[C@@H]2Cc3ccccc3CN2)c1,0%,12%,0%,-1%,.,?
Cc1cc(C(=O)N/N=C/c2ccc([N+](=O)[O-])o2)c(C)o1,-4%,-13%,5%,-3%,.,?
COc1ccc2c(c1)c(=O)oc1c(C)c(OC(C)C(=O)N[C@@H](Cc3c[nH]c4ccc(O)cc34)C(=O)O)ccc12 (some centres undefined),9%,-2%,12µM*,-3%,.,-4%
Cn1nnnc1SCc1nnc(-c2ccccc2Br)o1,15%,17%,?,30%,27%,?
Cc1cc(C(=O)COC(=O)c2ccc3c(c2)OCO3)c(C)n1Cc1cccs1,3.5µM*,23µM*,2.7µM*,4µM*,19%,?
O=C(N/N=C/c1cccnc1)c1ccccc1OCc1cccc(Br)c1,-4%,-12%,-18%,-8%,-41%,21µM*
O=C(O)c1cc(-c2ccc(/C=N/N3C(=O)C4C5C=CC(C6CC56)C4C3=O)o2)ccc1Cl (centres undefined),0%,3%,?,-5%,10%,?
COc1ccc(C2NC(=S)N3C(c4ccc(OC)cc4)NC(=S)N23)cc1 (centres undefined),-1%,18%,?,-3%,-12%,?

# Bioassay records from PubChem.
